The record followed here is PubChem BioAssay AID2283334 (EPA ToxCast).

The experiment concerns the target Grik1 (gene 29559) (UniProt P22756). Put plainly: NVS_IC_rKAR: NovaScreen (NVS) Ion Channel Assay for Kainic Acid Receptors (KAR). As to the method:
NVS_IC_rKAR is a biochemical, single-readout assay that uses extracted gene-proteins from Rat forebrain membranes in a tissue-based cell-free assay. Measurements were taken 1 hour after chemical dosing in a 48-well plate.NVS_IC_rKAR is one of one assay component(s) measured or calculated from the NVS_IC_rKAR assay. It is designed to make measurements of radioligand binding, a form of binding reporter, as detected with scintillation counting signals by Filter-based radiodetection technology.Data from the assay component NVS_IC_rKAR was analyzed into 1 assay endpoint. This assay endpoint, NVS_IC_rKAR, was analyzed in the positive analysis fitting direction relative to DMSO as the negative control and baseline of activity. […] Furthermore, this assay endpoint can be referred to as a primary readout, because the performed assay has only produced 1 assay endpoint. […]
Binding assays used specific radioligands (tritiated, iodinated) with non-radioactive competitive displacement ligands in agonist or antagonist protocols (as indicated) and various reference compounds and inhibitors to titrate specific binding to receptors and transporters. Most enzyme assays (CYPs, kinases, phosphatases, proteases, HDACs) used recombinant protein and specific substrates (fluorescence mostly, some colorimetric and radioactive) and inhibitors, followed by a biochemical separation of substrate and product. […]

Results filed as inconclusive are left out. Calls of active or inactive are those of the source. How the source made its calls: active means hit-call score of the fitted dose curve at least 0.9, where 1 is the maximum; inactive means score below 0.9.

Grik1 (gene 29559), sequence (P22756 whole entry, looked up): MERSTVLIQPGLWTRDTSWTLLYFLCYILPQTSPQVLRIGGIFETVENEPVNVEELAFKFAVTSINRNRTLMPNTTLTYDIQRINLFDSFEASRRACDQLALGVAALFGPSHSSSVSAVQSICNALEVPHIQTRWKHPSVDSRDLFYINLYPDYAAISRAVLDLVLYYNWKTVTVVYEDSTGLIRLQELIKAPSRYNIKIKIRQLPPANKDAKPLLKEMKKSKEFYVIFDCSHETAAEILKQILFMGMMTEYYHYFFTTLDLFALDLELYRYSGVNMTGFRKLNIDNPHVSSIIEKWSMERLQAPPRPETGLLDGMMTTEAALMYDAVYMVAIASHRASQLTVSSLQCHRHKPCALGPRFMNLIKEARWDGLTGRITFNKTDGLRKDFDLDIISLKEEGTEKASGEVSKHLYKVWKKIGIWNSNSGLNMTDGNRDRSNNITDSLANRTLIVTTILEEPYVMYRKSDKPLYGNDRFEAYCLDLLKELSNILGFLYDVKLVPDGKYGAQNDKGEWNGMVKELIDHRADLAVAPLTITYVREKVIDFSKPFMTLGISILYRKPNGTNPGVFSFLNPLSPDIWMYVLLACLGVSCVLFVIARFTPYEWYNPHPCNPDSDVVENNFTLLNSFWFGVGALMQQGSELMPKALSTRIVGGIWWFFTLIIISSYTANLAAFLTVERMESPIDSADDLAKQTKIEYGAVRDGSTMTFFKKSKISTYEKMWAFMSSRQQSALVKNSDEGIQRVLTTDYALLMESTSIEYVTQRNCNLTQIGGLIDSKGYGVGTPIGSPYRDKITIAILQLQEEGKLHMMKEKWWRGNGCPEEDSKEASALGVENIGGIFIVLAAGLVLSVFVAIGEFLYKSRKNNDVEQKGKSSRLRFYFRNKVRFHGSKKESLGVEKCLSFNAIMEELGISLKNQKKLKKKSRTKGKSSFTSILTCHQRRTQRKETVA

Broadly, the AC50 is the midpoint of the concentration-response curve, whichever way the signal moves. On to `CCCCCCCCCCCCCCCCCC(=O)O`, for which the AC50 is 1.4 µM (active). Regarding `CCCCCCC(C)OC(=O)COc1nc(F)c(Cl)c(N)c1Cl` (configuration not stated), the AC50 was 30.2 µM (active).
